# Results: PubChem BioAssay (NCATS)
# Values joined by “and” are separate entries in the source; they are usually repeats but may differ in a detail not shown here. Equal entries are not always repeated. A number with no mark means an inactive call. Inconclusive results are not listed. Active and inactive are the calls of the source. Unless noted, calls follow the shape of the dose curve; as a rule, active = well fitted curve in either direction with a large enough effect (not every such curve was filed as active); inconclusive = small, poorly fitted or top-dose-only effect, or another doubt; inactive = flat fitted curve, though single readings scatter.
# What was measured:
# [1] = Stat Signaling Pathway (AID 446); settings: ME-180 SIE beta-lactamase reporter, IL-6 stimulated, 5 h; at 17.2 µM (top of the series) unless noted;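 also: ME-180 cervical cancer cells given 40 pM IL-6 alongside compound; SIE-controlled beta-lactamase reporter measured as 460/530 nm FRET emission ratio; % is scaled to controls: 0 for no effect and ±100 for the full control effect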
# Summary of the method: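 Reporter line: ME-180 cervical carcinoma, SIE-beta-lactamase. Treatment: compound with 40 pM IL-6, 5 hrs, 37 C, in low-serum OPTI-MEM with 10 mM HEPES pH 7.3. Detection: 460/530 nm fluorescence.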
# [2] = biological target: Glucocorticoid receptor (Homo sapiens) (UniProt P04150); assay: GR-GFP Redistribution (AID 450;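 active = compounds whose dose series gives a full or clear partial fitted curve of increased nuclear translocation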; also: potency is read from the fitted curve at half-maximal effect); settings: U2OS GR-GFP nuclear translocation, laser cytometry, 2 h; series mostly up to 20.6 µM
# [3] = biological target: Glucocorticoid receptor (Homo sapiens) (UniProt P04150); assay: GR-EFC Redistribution (AID 451; calls by dose curve; also: potency is read from the fitted curve at half-maximal effect); settings: CHO-K1 GR-EFC translocation, beta-gal luminescence, 2 h
# Summary of the method: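 CHO-K1 cells expressing nuclear EA and GR-ED fragments of b-gal; compounds titrated up to 46 uM final, 2 h at 37 C. GR nuclear translocation read as complemented b-gal luminescence after 1 h RT detection.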
# [4] = biological target: Mitogen-activated protein kinase 10 (Mus musculus) (UniProt Q61831); assay: JNK3 AlphaScreen Assay (AID 530); settings: JNK3 lysate, c-Jun phosphorylation; series mostly up to 57.1 µM;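 also: kinase came from lysate of stimulated human HepG2 cells; signal reports phosphorylation of biotinylated GST-cJun 1-79 at Ser73 with 10 µM ATP; % is scaled to controls: 0 for no effect and ±100 for the full control effect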
# Summary of the method: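 qHTS format: compounds tested as titrations against IL-1beta/TNF-alpha-activated HepG2 lysate JNK3 with biotin-GST-cJun substrate and 10 uM ATP at room temperature. Loss of anti-phospho-cJun AlphaScreen signal indicates inhibition.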
# [5] = biological target: 3',5'-cyclic-AMP phosphodiesterase 4B (Homo sapiens) (UniProt Q07343); assay: qHTS Assay for Inhibitors of PDE-IV (AID 607; active = well fitted activation curve with a large enough effect in the main read-out, with a control signal flat, not every such curve was filed as active; also: % of control where 0% means no effect); settings: HEK293 ACTOne CNG channel cells, membrane potential fluorescence; series mostly up to 22.9 µM
# Summary of the method: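 Cell-based read-out of cAMP via a modified cyclic nucleotide-gated channel and membrane potential dye (535/590 nm) in HEK293 cells expressing PDE4 endogenously. Compounds tested up to 22.9 uM final; 100 uM RO 20-1724 reference.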
# [6] = qHTS Assay for Identification of Small Molecule Antagonists for Thrombopoietin (TPO) Signaling Pathway (AID 918; active = well fitted curve in the direction sought with a large enough effect; an effect the other way counts as inactive or inconclusive; also: potency is read from the fitted curve at half-maximal effect; nearly all actives have a fitted effect of over 60% in size); settings: TPO-dependent cell signaling reporter, antagonist mode
# Summary of the method: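 Murine Ba/F3 cells stably expressing human TPO receptor and a Glycoprotein IIb promoter–luciferase reporter were IL-3-starved overnight, treated with compounds plus TPO (26 pM final, its EC50) for 24 hrs at 37 C, then read by luminescence.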
# [7] = biological target: Pyruvate kinase (Leishmania mexicana) (UniProt Q27686); assay: qHTS Validation Assay for Inhibitors of Leishmania Mexicana Pyruvate Kinase (AID 945; active = well fitted curve in the direction sought with a large enough effect; an effect the other way counts as inactive or inconclusive;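 also: 0% = DMSO only neutral control wells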); settings: purified L. mexicana pyruvate kinase, enzyme activity, E451W mutant enzyme; series mostly up to 57.5 µM
# Summary of the method: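 Mutant LmPYK (E451W), 0.2 nM, plus 0.5 mM PEP and 0.1 mM ADP in 50 mM imidazole pH 7.2 containing 0.01% Tween 20 and 0.05% BSA. Incubated 1 h at room temperature; luminescence via PKLight, normalized to DMSO.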
# [8] = biological target: Pyruvate kinase PKM (Homo sapiens) (UniProt P14618); assay: qHTS Assay for Activators of Human Muscle Pyruvate Kinase (AID 954; active = well fitted curve in the direction sought with a large enough effect, not every such curve was filed as active;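 also: 0% = uninhibited enzyme and -100% = no enzyme or full thiadiazolimine inhibition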); settings: purified human muscle pyruvate kinase, luciferase-coupled luminescence, 1 h; series mostly up to 57.5 µM
# Summary of the method: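 Human PKM2 activity is measured as ATP generation, detected by luciferase-coupled luminescence. The enzyme (0.1 nM) acts on 0.5 mM PEP and 0.1 mM ADP for 1 h at ambient temperature; data are normalized to uninhibited and full-inhibition wells.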
# [9] = biological target: Alpha-galactosidase A (Homo sapiens) (UniProt P06280); assay: Counterscreen for Glucocerebrosidase Inhibitors: qHTS Assay for Human alpha-Galactosidase at pH 4.5 (AID 992; active = well fitted curve in the direction sought with a large enough effect; an effect the other way counts as inactive or inconclusive; also: 0% is about no effect); settings: purified enzyme, fluorogenic substrate; series mostly up to 76.9 µM
# Summary of the method: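 Quantitative HTS: compounds tested from 0.7 nM up to 77 uM against 2 nM enzyme with 80 uM 4-MU alpha-D-galactopyranoside. The 20 min room-temperature reaction is stopped with 1M NaOH/1M glycine, pH 10.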
# [10] = biological target: alpha-glucosidase (Oryza sativa, rice) (UniProt Q653V4); assay: Counterscreen for Glucocerebrosidase Inhibitors: qHTS Assay for Rice alpha-Glucosidase at pH 5.0 (AID 997; active = well fitted curve in the direction sought with a large enough effect; an effect the other way counts as inactive or inconclusive;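 also: 0% = full activity with enzyme and -100% = basal without enzyme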); settings: rice alpha-glucosidase enzyme activity; series mostly up to 76.9 µM
# Summary of the method: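 Rice alpha-glucosidase (4 nM final) with 400 uM 4-methylumbelliferyl-alpha-D-glucopyranoside in citrate buffer pH 5.0, 20 min at room temperature, stopped at pH 10; fluorescence 365/440 nm, compounds 0.7 nM–77 uM, AC50 from Hill fits.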
# [11] = qHTS Assay for Identification of Small Molecule Agonists for Hypoxia Response Element Signaling Pathway (AID 914; active = well fitted activation curve with a large enough effect in the signal ratio, with a control signal flat, not every such curve was filed as active; the % refers to the signal ratio; also: potency is read from the fitted curve at half-maximal effect); settings: ME-180 (cervical carcinoma) HRE-bla reporter, beta-lactamase ratio, CoCl2, 17 h; activation: active compounds read high
# Summary of the method: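 Reporter activity (beta-lactamase, CCF4 460nm/530nm ratio) in HRE-bla ME-180 cells is recorded after 17 h compound exposure with EC50 CoCl2 at 37 degrees Celsius. AC50 values come from titration data.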
# Sequence of 3',5'-cyclic-AMP phosphodiesterase 4B (Homo sapiens) (Q07343 whole entry, looked up): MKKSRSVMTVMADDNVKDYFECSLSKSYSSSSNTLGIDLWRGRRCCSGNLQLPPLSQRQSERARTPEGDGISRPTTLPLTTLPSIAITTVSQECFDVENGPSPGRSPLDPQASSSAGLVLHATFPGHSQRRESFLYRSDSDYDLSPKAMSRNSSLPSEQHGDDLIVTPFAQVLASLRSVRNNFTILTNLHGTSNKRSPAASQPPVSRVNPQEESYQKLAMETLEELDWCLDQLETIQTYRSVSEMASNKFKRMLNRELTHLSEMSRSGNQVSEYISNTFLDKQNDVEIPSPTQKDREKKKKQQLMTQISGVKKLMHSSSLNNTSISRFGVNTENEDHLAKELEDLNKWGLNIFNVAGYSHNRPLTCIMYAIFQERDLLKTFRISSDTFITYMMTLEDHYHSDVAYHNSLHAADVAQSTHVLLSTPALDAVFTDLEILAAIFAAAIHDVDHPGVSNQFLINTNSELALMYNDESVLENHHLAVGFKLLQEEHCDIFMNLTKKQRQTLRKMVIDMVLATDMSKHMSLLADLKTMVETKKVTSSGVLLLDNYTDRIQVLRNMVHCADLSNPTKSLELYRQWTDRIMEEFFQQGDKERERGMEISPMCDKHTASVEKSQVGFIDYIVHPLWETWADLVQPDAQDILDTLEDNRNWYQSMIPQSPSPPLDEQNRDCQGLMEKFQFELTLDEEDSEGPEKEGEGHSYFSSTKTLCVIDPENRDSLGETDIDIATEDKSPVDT
# Sequence of Glucocorticoid receptor (Homo sapiens) (P04150 whole entry, looked up, the tested form may be a part): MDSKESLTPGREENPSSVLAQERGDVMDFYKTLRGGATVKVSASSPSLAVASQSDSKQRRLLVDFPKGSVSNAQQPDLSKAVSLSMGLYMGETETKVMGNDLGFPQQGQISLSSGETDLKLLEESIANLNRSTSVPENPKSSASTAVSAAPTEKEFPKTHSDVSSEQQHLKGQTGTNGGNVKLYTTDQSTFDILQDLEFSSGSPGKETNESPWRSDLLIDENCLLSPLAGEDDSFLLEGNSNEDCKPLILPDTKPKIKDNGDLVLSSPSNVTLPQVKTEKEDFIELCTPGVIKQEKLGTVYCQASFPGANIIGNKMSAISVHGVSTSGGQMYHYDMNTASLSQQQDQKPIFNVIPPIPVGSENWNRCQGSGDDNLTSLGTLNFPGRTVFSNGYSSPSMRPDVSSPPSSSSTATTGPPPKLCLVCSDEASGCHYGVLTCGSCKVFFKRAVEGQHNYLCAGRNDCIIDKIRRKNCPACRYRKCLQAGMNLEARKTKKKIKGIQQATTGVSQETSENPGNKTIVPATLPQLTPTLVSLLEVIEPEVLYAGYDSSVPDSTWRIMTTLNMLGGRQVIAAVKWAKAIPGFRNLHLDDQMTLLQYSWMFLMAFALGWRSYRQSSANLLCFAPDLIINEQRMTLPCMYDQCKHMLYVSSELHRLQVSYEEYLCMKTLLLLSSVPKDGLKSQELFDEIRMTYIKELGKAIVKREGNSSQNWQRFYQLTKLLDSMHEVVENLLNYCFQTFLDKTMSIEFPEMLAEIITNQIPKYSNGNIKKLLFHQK
# Sequence of Pyruvate kinase PKM (Homo sapiens) (P14618 whole entry, looked up): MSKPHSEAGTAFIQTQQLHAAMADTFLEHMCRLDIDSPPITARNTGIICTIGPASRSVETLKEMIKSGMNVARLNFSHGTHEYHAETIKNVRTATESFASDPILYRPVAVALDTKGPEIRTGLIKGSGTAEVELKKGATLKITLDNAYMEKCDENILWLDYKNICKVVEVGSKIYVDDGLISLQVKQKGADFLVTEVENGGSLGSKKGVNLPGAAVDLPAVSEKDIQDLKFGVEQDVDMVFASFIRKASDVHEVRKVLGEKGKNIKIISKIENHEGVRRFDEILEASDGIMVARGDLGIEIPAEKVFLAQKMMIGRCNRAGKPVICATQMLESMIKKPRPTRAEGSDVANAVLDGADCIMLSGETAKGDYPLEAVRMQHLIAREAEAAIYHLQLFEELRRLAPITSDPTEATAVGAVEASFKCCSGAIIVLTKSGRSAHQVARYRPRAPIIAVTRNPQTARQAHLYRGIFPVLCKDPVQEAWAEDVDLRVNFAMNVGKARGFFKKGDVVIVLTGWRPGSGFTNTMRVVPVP
# Sequence of Pyruvate kinase (Leishmania mexicana) (Q27686 2-499 E452W): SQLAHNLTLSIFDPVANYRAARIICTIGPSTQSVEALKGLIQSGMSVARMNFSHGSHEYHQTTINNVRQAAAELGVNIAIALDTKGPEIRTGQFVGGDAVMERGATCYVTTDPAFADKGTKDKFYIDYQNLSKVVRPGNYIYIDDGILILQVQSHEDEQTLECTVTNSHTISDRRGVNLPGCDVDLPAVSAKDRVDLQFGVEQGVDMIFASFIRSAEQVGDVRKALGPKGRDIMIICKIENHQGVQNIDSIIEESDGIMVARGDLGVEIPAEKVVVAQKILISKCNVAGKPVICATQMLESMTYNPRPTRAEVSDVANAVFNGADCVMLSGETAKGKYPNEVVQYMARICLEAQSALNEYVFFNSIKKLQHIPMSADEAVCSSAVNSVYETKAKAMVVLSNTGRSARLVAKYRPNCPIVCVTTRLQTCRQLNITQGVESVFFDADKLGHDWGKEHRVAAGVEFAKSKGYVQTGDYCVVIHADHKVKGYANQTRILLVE
# Sequence of Alpha-galactosidase A (Homo sapiens) (P06280 whole entry, looked up): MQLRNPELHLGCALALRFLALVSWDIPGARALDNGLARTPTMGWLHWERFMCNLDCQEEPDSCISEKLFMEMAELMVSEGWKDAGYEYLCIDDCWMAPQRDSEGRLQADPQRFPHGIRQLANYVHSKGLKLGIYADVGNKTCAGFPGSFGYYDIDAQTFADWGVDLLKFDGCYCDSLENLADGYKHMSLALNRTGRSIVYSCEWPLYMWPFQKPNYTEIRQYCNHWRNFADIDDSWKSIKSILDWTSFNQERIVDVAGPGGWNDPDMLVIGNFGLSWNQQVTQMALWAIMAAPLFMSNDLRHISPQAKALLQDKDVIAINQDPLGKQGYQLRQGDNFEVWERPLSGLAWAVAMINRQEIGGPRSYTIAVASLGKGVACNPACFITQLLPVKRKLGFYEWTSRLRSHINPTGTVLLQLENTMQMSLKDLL
smiles,measurement,setting,value
CCOC(=O)c1[nH]c2ccc(Br)cc2c1NC(=O)CCN1CCC(C(=O)OCC)CC1,"activity, negative = inhibition",[1],-11%
same,Potency,[2],> 20.6 µM
COC(=O)CC1=C(C(=O)OC)C(c2ccncc2)C(C#N)=C(N)O1 (stereo not given),"activity, negative = inhibition",[1],0.288%
same,Potency,[2],> 20.6 µM
CSc1ccc2c(c1)N(CC[C@H]1CCCCN1C)c1ccccc1S2,"activity, negative = inhibition",[1],-7.21%
same,Potency,[2],> 46 µM and > 20.6 µM
same,Potency,[3],> 46 µM and > 20.6 µM
same,Potency,[4],inactive
same,Potency,[5],inactive
same,Potency,[6],12.6 µM (active)
same,Potency,[7],inactive
same,outcome,[8],inactive
same,outcome,[9],inactive
same,outcome,[10],inactive
CCN(CC)CCOC(=O)c1c(C)n(C)c2ccc(OC)cc12,"activity, negative = inhibition",[1],11.9%
same,Potency,[2],> 20.6 µM
CCOc1ccc(C2=Nn3c(nnc3-c3ccccc3OC)SC2)cc1,"activity, negative = inhibition",[1],-10.6%
same,Potency,[2],> 20.6 µM
COc1ccc(CNc2oc(COc3ccc(Cl)cc3)nc2C#N)cc1,"activity, negative = inhibition",[1],-26.7%
same,Potency,[2],> 20.6 µM
Cc1c(C)c2cc(Cl)c(O)c(CN3CCN(C)CC3)c2oc1=O,"activity, negative = inhibition",[1],11.1%
same,Potency,[2],> 20.6 µM
same,Potency,[11],7.94 µM (active)
COc1cccc(-c2nnc3sc(C4CCCCC4)nn23)c1,"activity, negative = inhibition",[1],-91.1% (active)
same,Potency,[2],> 20.6 µM
Cc1c(C)c2c(c(C)c1O)CC[C@@](C)(CN1CCN(c3cc(N4CCCC4)nc(N4CCCC4)n3)CC1)O2,"activity, negative = inhibition",[1],19.8% [at 38 µM]
same,Potency,[2],> 46 µM
same,Potency,[3],> 46 µM
same,Potency,[5],inactive
same,Potency,[6],10 µM (active)
same,Potency,[7],inactive
same,outcome,[8],inactive
same,outcome,[9],inactive
same,outcome,[10],inactive
Fc1ccccc1-c1nc(N2CCCCC2)c2ccccc2n1,"activity, negative = inhibition",[1],-21.5%
same,Potency,[2],> 20.6 µM
CCOC(=O)c1[nH]c2cc3c(cc2c1NC(=O)CN1CCCCC1C)OCO3 (stereo not given),"activity, negative = inhibition",[1],-10.3%
same,Potency,[2],> 20.6 µM
CCOc1ccc(/C(O)=C2/C(=O)C(=O)N(c3cc(C)on3)C2c2ccc(C(=O)OC)cc2)cc1 (stereo not given),"activity, negative = inhibition",[1],-18.4%
same,Potency,[2],> 20.6 µM
